Data taken from PubChem BioAssay (Tox21).
Records with an inconclusive call do not appear. Active and inactive are the calls of the source. Unless noted, calls come from the whole dose curve; as a rule, active = well fitted curve in the direction sought with a large enough effect in the repeat runs; inconclusive = weak or mixed curves; inactive = no such curve, though single readings can be large; an effect the other way counts as inactive or inconclusive.

Experiments:
[1] = qHTS assay for small molecule agonists of the p53 signaling pathway (AID 651631; calls by dose curve; note: nearly all actives have a fitted effect of over 15% in size)
How it was run: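 HCT-116 p53RE-bla reporter line, 16 h compound treatment at 37 °C, then fluorescence after 2 h with B/G FRET substrate.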

[2] = qHTS assay for small molecules that induce genotoxicity in human embryonic kidney cells expressing luciferase-tagged ATAD5 (AID 651632); note: nearly all actives have a fitted effect of over 15% in size
How it was run: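 Test compounds were delivered by pin tool onto HEK293T reporter cells (2,000/well) expressing ATAD5 fused to luciferase. After 16 hr at 37C, 5% CO2, Amplite was added for 30 min at room temperature and luminescence was measured.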

[3] = qHTS assay for small molecule agonists of the p53 signaling pathway - cell viability (AID 651633; calls by dose curve;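 note: p53RE-bla HCT reporter cells with a stable beta-lactamase p53 reporter; nearly all actives have a fitted effect of over 30% in size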)
How it was run: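 p53RE-bla cells, seeded at 4,000 per well and rested 5 h at 37 C/5% CO2, received compounds in DMSO for 16 h at 37 C. CellTiter-Glo was then added, and luminescence was read after 30 min at room temperature to gauge cytotoxicity.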

[4] = qHTS assay for small molecules that induce genotoxicity in human embryonic kidney cells expressing luciferase-tagged ATAD5 - cell viability (AID 651634; calls by dose curve; note: nearly all actives have a fitted effect of over 25% in size)
How it was run: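 Quantitative high-throughput format. HEK293T cells expressing ATAD5 fused to luciferase were plated at 2,000 cells/well and treated 15.5 hr with compound versus DMSO. Viability was determined by fluorescent live-cell protease substrate, 30 min at 37C.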

[5] = qHTS assay for small molecule disruptors of the mitochondrial membrane potential - cell viability (AID 720634; calls by dose curve;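 note: human HepG2 liver cancer cells; nearly all actives have a fitted effect of over 20% in size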)
How it was run: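 Same-well counter-screen: following the MMP dye addition, CellTiter-Glo was added to 1 hr compound-treated HepG2 cells and luminescence read after 30 min at room temperature.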

[6] = qHTS assay for small molecule disruptors of the mitochondrial membrane potential (AID 720635)
How it was run: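 HepG2 cells (2,000/well) attached overnight at 37C, then took compound for 1 hr at 37C, 5% CO2. Mito-MPS dye was added for 30 min; fluorescence was read at 490/535 nm (monomers) and 540/590 nm (aggregates).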

[7] = qHTS assay to test for compound auto fluorescence at 590 nm (red) in HepG2 cells (AID 720674)
How it was run: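 Intrinsic compound fluorescence in the red window (Ex/Em 540/590 nm) is measured in attached HepG2 cells exposed for 1 hr, DMSO vehicle as baseline, benchmarked to Rose Bengal sodium.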

[8] = qHTS assay to test for compound auto fluorescence at 535 nm (green) in HepG2 cells (AID 720675)
[9] = qHTS assay to test for compound auto fluorescence at 460 nm (blue) in HEK293 cells (AID 720678)
How it was run: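 Blue read-out at excitation 405 nm and emission 460 nm follows overnight compound exposure of HEK293 cells at 37C in 5% CO2. Activity is given as auto fluorescence equivalency to triamterene.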

[10] = qHTS assay to test for compound auto fluorescence at 590 nm (red) in HEK293 cells (AID 720679)
How it was run: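 Red channel, Ex/Em 540/590nm; signal expressed as equivalency to Rose Bengal sodium. HEK293, 2,000 cells/well, 10% dialyzed FBS; 23 nL compound pinned after 4-5 hr attachment; overnight 37C/5% CO2 before reading.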

[11] = qHTS assay to test for compound auto fluorescence at 535 nm (green) in HEK293 cells (AID 720680)
[12] = qHTS assay to test for compound auto fluorescence at 460 nm (blue) in HEK293 cell free culture (AID 720681)
How it was run: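 Test compounds were pinned into cell-free culture medium (DMEM with 10% FBS) and fluorescence was read directly at Ex/Em 405/460 nm. Signals were expressed as fluorescence equivalents of triamterene, with DMSO vehicle as control.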

[13] = qHTS assay to test for compound auto fluorescence at 535 nm (green) in HEK293 cell free culture (AID 720682)
How it was run: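 Steps: dispense DMEM/10% FBS into empty wells; pin in compound or DMSO; measure fluorescence at 485/535 nm. Values are fluorescein equivalents.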

[14] = qHTS assay to test for compound auto fluorescence at 590 nm (red) in HEK293 cell free culture (AID 720683)
How it was run: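 Tox21 10K library compounds were pinned into cell-free DMEM with 10% FBS and fluorescence was read at excitation 540 nm. Activity is expressed as Rose Bengal sodium equivalency.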

[15] = qHTS assay to test for compound auto fluorescence at 590 nm (red) in HepG2 cell free culture (AID 720684)
How it was run: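 Ex 540 / Em 590 nm read of compound in cell-free MEM (10% FBS). Rose Bengal sodium reference.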

[16] = qHTS assay to test for compound auto fluorescence at 460 nm (blue) in HepG2 cell free culture (AID 720685)
How it was run: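 Cell-free plates of MEM plus 10% FBS received 23 nL compound or DMSO vehicle; blue-channel (405/460 nm) intensity scored against triamterene as reference fluorophore.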

[17] = qHTS assay to test for compound auto fluorescence at 535 nm (green) in HepG2 cell free culture (AID 720686)
[18] = qHTS assay to test for compound auto fluorescence at 460 nm (blue) in HepG2 cells (AID 720687)
How it was run: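 Cells (2,000/well in MEM with 10% FBS) attached overnight at 37 C, then were exposed to compound or DMSO for 1 hr at 37 C, 5% CO2. Fluorescence read at Ex/Em 405/460 nm, expressed as triamterene-equivalent signal.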

[19] = target: Glucocorticoid receptor (Homo sapiens) (UniProt P04150); assay: qHTS assay to identify small molecule agonists of the glucocorticoid receptor (GR) signaling pathway (AID 720691; active = well fitted activation curve with a large enough effect in the signal ratio in the repeat runs, not every such curve was filed as active; the % refers to the signal ratio); conditions: GR-bla HeLa, beta-lactamase reporter ratio, 18 h; activation: at 62.4 µM (top of the series)
Sequence of Glucocorticoid receptor (Homo sapiens) (P04150 whole entry, looked up): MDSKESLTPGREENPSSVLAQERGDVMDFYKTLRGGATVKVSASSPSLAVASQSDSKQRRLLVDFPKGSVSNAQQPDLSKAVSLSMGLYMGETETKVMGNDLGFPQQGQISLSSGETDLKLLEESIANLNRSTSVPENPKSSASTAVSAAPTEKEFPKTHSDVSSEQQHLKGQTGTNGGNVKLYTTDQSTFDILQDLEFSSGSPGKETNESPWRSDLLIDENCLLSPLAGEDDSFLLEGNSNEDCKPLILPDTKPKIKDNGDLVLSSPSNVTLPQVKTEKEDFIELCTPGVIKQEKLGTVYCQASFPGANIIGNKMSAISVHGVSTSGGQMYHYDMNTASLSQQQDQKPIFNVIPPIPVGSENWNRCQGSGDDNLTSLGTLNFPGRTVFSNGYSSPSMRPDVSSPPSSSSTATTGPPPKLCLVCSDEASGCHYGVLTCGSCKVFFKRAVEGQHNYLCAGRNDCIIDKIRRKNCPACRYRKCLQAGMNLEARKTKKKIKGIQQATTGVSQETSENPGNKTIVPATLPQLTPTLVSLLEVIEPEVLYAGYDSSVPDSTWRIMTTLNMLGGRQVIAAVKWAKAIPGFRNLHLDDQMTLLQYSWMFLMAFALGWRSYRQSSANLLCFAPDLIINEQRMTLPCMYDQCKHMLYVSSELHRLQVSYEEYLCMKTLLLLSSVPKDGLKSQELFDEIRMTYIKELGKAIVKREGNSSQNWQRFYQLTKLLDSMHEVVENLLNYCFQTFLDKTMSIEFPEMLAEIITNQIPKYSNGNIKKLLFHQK
How it was run: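 A HeLa cervical cancer line expressing GR and a glucocorticoid response element-driven beta-lactamase gene is treated with compounds for 18 h; LiveBLAzer B/G FRET substrate is then applied and fluorescence read.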

[20] = target: Glucocorticoid receptor (Homo sapiens) (UniProt P04150); assay: qHTS assay to identify small molecule antagonists of the glucocorticoid receptor (GR) signaling pathway (AID 720692; active = well fitted inhibition curve with a large enough effect in the signal ratio in the repeat runs, not every such curve was filed as active; the % refers to the signal ratio)
How it was run: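 GRE-bla HeLa line, dex-stimulated (5 nM final). Compound exposure 18 h, 37 C. Beta-lactamase FRET read after 2 h RT substrate.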

Measured: Potency

CN1[C@@H]2CCC[C@H]1CC(NC(=O)c1nn(C)c3ccccc13)C2 (stereo not given in full)
inactive: [1] | [2] | [3] | [4] | [5] | [6] | [7] | [8] | [9] | [10] | [11] | [12] | [13] | [14] | [15] | [16] | [17] | [18]

COc1ccc2c(=O)c(C)c(-c3ccccc3)oc2c1CN(C)C
inactive: [1] | [2] | [3] | [4] | [5] | [6] | [7] | [8] | [9] | [10] | [11] | [12] | [13] | [14] | [15] | [16] | [17] | [18] | [19]

CC(C)(C)NC[C@H](O)COc1ccccc1C1CCCC1
inactive: [1] | [2] | [3] | [4] | [5] | [7] | [8] | [9] | [10] | [11] | [12] | [13] | [14] | [15] | [16] | [17] | [18] | [19] | [20]

Oc1cc(O)cc(O)c1
inactive: [1] | [2] | [3] | [4] | [5] | [7] | [8] | [9] | [10] | [11] | [12] | [13] | [14] | [15] | [16] | [17] | [18] | [19]

O=S(=O)(O)CCCS(=O)(=O)O
inactive: [1] | [2] | [3] | [4] | [5] | [7] | [8] | [9] | [10] | [11] | [12] | [13] | [14] | [15] | [16] | [17] | [18]

CC#CCC(C)[C@H](O)/C=C/[C@@H]1[C@H]2C/C(=C/CCCC(=O)O)C[C@H]2C[C@H]1O (stereo not given in full)
inactive: [1] | [2] | [3] | [4] | [5] | [6] | [7] | [8] | [9] | [10] | [11] | [12] | [13] | [15] | [16] | [17] | [18] | [19] | [20]

CCN(CC)CCOC(=O)c1cccnc1
inactive: [1] | [2] | [3] | [4] | [5] | [7] | [8] | [9] | [10] | [11] | [12] | [13] | [14] | [15] | [16] | [17] | [18] | [19]

NC(=O)c1ccc[n+]([C@@H]2O[C@H](COP(=O)([O-])OP(=O)(O)OC[C@H]3O[C@@H](n4cnc5c(N)ncnc54)[C@H](O)[C@@H]3O)[C@@H](O)[C@H]2O)c1
inactive: [1] | [2] | [3] | [4] | [5] | [7] | [8] | [9] | [10] | [11] | [12] | [13] | [14] | [15] | [16] | [17] | [18]

CC(C(=O)O)c1ccc(C2CCCCC2)c2ccccc12 (stereo not given)
inactive: [1] | [2] | [3] | [4] | [5] | [7] | [8] | [9] | [10] | [11] | [12] | [13] | [14] | [15] | [16] | [17] | [18]

CC1(C)S[C@@H]2[C@H](NC(=O)C(C(=O)O)c3ccsc3)C(=O)N2[C@H]1C(=O)O (stereo not given in full)
inactive: [1] | [2] | [3] | [4] | [5] | [7] | [8] | [9] | [10] | [11] | [12] | [13] | [14] | [15] | [16] | [17] | [18] | [19] | [20]

O=C(O)c1cc(O)c2c(c1)[O][Bi][O]2
inactive: [1] | [2] | [3] | [4] | [5] | [7] | [8] | [9] | [10] | [11] | [12] | [13] | [14] | [15] | [16] | [17] | [18] | [19]

O=C(O)c1cccc(/C=C2/C[C@@H]3[C@@H](/C=C/[C@@H](O)C4CCCCC4)[C@H](O)C[C@@H]3O2)c1
inactive: [1] | [2] | [3] | [4] | [5] | [7] | [8] | [9] | [10] | [11] | [12] | [13] | [14] | [15] | [16] | [17] | [18] | [19] | [20]

CCCC(=O)N1CCCN(c2nc(N)c3cc(OC)c(OC)cc3n2)CC1
inactive: [1] | [2] | [3] | [4] | [5] | [7] | [8] | [9] | [10] | [11] | [12] | [13] | [14] | [15] | [16] | [17] | [18]
